The results in this text go back to article PMC5700166.

Changes are numbered by the printed parent chain.

Experiment in all cases: protein-binding microarray (PBM); PBM: ~300 nM protein, 6 mM HEPES pH 7.8, 80 mM KCl, 0.5 mM EDTA, 0.5 mM EGTA, 6% glycerol, 35 ng/ul poly-dIdC, 1% milk, 1 h, room temperature; Ap Aiptasia and Nv Nematostella (sea anemones) / Co Capsaspora / Aq Amphimedon (sponge) / Dm Drosophila / Hu human; RHD is the Rel homology domain; high values mean tight binding
What all share (settings): dsDNA, one strand shown

Assay [1] addresses T1, GST-Ap-NF-kB RHD (Exaiptasia pallida (Aiptasia), UniProt A0A913YAJ5 2-422).
T1 sequence: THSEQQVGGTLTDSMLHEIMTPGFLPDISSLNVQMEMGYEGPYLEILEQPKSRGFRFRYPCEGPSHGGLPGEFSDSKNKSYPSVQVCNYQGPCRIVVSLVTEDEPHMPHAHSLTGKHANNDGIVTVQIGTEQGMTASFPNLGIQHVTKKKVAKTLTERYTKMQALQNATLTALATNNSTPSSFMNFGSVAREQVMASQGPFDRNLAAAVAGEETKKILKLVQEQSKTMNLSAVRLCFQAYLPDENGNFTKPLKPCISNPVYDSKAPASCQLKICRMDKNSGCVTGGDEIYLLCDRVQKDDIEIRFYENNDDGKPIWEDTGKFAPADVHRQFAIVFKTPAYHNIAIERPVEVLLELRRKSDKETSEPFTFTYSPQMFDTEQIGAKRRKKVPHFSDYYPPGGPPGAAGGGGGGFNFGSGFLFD

The target in assay [2] is T2, GST-Nv-NF-kB (Cys allele) (Nematostella vectensis, UniProt E5G601 2-411).
T2 sequence: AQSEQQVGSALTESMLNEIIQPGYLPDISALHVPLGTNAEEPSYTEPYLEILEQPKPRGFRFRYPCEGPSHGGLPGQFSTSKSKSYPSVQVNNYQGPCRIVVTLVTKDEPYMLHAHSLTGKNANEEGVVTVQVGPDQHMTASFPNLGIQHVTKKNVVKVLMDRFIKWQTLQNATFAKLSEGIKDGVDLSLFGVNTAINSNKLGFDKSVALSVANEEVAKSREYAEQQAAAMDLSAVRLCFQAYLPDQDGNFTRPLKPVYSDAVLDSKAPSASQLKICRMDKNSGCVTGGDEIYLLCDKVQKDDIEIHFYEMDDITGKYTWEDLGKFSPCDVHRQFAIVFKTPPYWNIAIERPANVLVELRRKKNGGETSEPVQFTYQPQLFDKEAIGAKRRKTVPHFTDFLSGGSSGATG

In assay [3] the target is T3, GST-Nv-NF-kB (Ser allele) (Nematostella vectensis, UniProt A7UNT2 2-411).
T3 sequence: T2 sequence with Q21R, C66S, S207N, E215Q, V217A, E225K, A268E, D399E

Assay [4] addresses T4, GST-Co-NF-kB (Capsaspora owczarzaki, UniProt F1ARL5 200-546).
T4 sequence: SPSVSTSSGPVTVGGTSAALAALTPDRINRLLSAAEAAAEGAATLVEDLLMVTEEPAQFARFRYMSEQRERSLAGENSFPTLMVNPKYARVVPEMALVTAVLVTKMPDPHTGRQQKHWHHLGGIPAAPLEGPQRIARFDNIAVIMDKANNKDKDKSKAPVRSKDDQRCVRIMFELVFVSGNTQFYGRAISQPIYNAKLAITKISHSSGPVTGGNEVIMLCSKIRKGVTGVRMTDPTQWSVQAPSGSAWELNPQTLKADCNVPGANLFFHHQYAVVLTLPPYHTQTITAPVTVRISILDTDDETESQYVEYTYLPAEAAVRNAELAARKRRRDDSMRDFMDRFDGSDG

In assay [5] the target is T5, GST-Dm-Relish (Drosophila melanogaster, UniProt Q94527 99-473).
T5 sequence: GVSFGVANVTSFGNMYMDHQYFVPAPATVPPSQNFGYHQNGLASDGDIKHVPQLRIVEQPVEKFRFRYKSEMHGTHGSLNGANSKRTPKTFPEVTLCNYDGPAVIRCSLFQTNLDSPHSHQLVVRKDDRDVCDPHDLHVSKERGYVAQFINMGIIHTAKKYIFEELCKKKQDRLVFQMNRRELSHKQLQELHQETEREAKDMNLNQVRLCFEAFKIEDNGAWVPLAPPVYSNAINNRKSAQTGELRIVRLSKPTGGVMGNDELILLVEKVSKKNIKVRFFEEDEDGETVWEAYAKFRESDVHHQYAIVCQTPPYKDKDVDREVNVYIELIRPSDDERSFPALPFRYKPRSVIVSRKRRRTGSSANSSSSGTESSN

For assay [6], the target named is T6, GST-Aq-NF-kB (Amphimedon queenslandica, UniProt A9Y5G7 2-389).
T6 sequence: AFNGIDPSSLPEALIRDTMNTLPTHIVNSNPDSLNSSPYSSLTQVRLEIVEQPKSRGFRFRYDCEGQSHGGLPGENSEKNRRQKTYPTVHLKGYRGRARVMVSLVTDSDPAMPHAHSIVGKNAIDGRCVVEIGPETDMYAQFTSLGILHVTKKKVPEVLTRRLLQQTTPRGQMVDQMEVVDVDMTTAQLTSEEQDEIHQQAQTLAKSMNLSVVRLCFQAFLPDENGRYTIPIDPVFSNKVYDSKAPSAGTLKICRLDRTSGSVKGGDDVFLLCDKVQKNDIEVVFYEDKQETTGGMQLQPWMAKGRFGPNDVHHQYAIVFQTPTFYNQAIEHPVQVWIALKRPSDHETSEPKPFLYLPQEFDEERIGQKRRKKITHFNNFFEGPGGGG

In assay [7] the target is GST-Hu-p50 (Homo sapiens, UniProt P19838 7-356).
GST-Hu-p50, sequence (P19838 7-356): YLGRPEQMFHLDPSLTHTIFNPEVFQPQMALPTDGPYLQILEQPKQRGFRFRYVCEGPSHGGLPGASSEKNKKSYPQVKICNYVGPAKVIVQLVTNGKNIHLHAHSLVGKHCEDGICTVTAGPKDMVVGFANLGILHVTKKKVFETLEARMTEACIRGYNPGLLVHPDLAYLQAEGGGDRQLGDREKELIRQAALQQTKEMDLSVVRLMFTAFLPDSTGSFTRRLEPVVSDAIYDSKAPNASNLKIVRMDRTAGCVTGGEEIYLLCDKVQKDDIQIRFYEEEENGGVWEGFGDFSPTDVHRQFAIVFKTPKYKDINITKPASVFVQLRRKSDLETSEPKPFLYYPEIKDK

On to “CCGATTAACATCAAAGTCCCCCGTGATGTTAATCGGGTCTTGATTCGCTTGACGCTGCTG”, for which the binding signal was found to be 6.78 z-score in assay [1]; 5.8 z-score in assay [2]; 6.12 z-score in assay [3]; 6.7 z-score in assay [4]; 7.35 z-score in assay [5]; 5.87 z-score in assay [6]. Also, the binding signal in assay [7] was found to be 5.37 z-score.
In the case of “CCGATTAACATCAAAACGTCCCCTGATGTTAATCGGGTCTTGATTCGCTTGACGCTGCTG”, the binding signal in assay [1] turned out to be 6.23 z-score; in assay [2], 6.41 z-score; in assay [3] it was 6.45 z-score; in assay [4], 5.34 z-score; in assay [5] it was 5.03 z-score; in assay [6], 6.19 z-score. In addition, in assay [7], the binding signal is 5.59 z-score.
As for “CCGATTAACATCAAATGTCCCCCTGATGTTAATCGGGTCTTGATTCGCTTGACGCTGCTG”, the binding signal turned out to be 6.37 z-score in assay [1]; 5.25 z-score in assay [2]; 5.66 z-score in assay [3]; 7.6 z-score in assay [4]; 5.11 z-score in assay [5]; 5.64 z-score in assay [6]. Moreover, the binding signal in assay [7] was 4.71 z-score.
On to “CCGATTAACATCAAAGGACCCCCTGATGTTAATCGGGTCTTGATTCGCTTGACGCTGCTG”, for which the binding signal turned out to be 4.81 z-score in assay [1]; 2.82 z-score in assay [2]; 3.92 z-score in assay [3]; 2.19 z-score in assay [4]; 4.18 z-score in assay [5]; 3.79 z-score in assay [6]. In assay [7], this sequence returned a binding signal of 3.2 z-score.
For “CCGATTAACATCAGGGGGATCCATGATGTTAATCGGGTCTTGATTCGCTTGACGCTGCTG”, the binding signal came out at 7.42 z-score in assay [1]; 5.12 z-score in assay [2]; 6.25 z-score in assay [3]; 4.25 z-score in assay [4]; 7.45 z-score in assay [5]; 5.46 z-score in assay [6]. The binding signal in assay [7] was 5.74 z-score.
For the sequence “CCGATTAACATCAAAAACCCCCCTGATGTTAATCGGGTCTTGATTCGCTTGACGCTGCTG”, the binding signal in assay [1] is 10.5 z-score; in assay [2], 9.26 z-score; in assay [3] it was 9.71 z-score; in assay [4], 5.82 z-score; in assay [5], 11.3 z-score; in assay [6], 8.84 z-score. In addition, the binding signal in assay [7] was 7.78 z-score.
Consider “CCGATTAACATCAAAATCCCGGGTGATGTTAATCGGGTCTTGATTCGCTTGACGCTGCTG”, for which the binding signal in assay [1] worked out at 3.32 z-score; in assay [2] it was 2.32 z-score; in assay [3] it was 2.26 z-score; in assay [4], 1.42 z-score; in assay [5], 6.58 z-score; in assay [6], 3.23 z-score. For the same sequence, in assay [7], the binding signal came out at 3.3 z-score.
For the sequence “CCGATTAACATCATTTCCCTTGCTGATGTTAATCGGGTCTTGATTCGCTTGACGCTGCTG”, the binding signal was determined as 2.33 z-score in assay [1]; 3.78 z-score in assay [2]; 3.79 z-score in assay [3]; 1.62 z-score in assay [4]; 1.3 z-score in assay [5]; 3.29 z-score in assay [6]. This sequence also gave a binding signal in assay [7] of 2.9 z-score.
For the sequence “CCGATTAACATCAACAATCCCCCTGATGTTAATCGGGTCTTGATTCGCTTGACGCTGCTG”, the binding signal in assay [1] amounted to 7.89 z-score; in assay [2], 7.16 z-score; in assay [3], 7.92 z-score; in assay [4], 5.22 z-score; in assay [5], 5.46 z-score; in assay [6], 5.71 z-score. In assay [7], this sequence yielded a binding signal of 6.6 z-score.
